# According to PubChem BioAssay (EPA / NIEHS):
# Values joined by “and” are separate entries in the source; they are usually repeats but may differ in a detail not shown here. Identical values can stand only once. Some structures have more than one record in an assay (separate samples or runs), and their calls can disagree. Active and inactive are the calls of the source. Rule for the calls: active = hit-call score of the fitted dose curve at least 0.9, where 1 is the maximum; inactive = score below 0.9.
# Assay: ATG_AP_2_CIS: Attagene CIS-FACTORIAL HepG2 Assay for human Activator Protein 2 (AP-2) (AID 2282932)
# Details: HepG2 AP-2 cis-reporter, Attagene transcription factor profiling; actives raise or lower the signal
# Experimental: ATG_CIS is a cell-based, multiplexed-readout assay that uses HepG2, a human liver cell line, with measurements taken at 24 hours after chemical dosing in a 24-well plate.ATG_AP_2_CIS is one of 52 assay component(s) measured or calculated from the ATG_CIS assay. It is designed to make measurements of mRNA induction, a form of inducible reporter, as detected with fluorescence intensity signals by Reverse transcription polymerase chain reaction (RT-PCR) and Capillary electrophoresis technology.Data from the assay component ATG_AP_2_CIS was analyzed into 1 assay endpoint. This assay endpoint, ATG_AP_2_CIS, was analyzed with bidirectional fitting relative to DMSO as the negative control and baseline of activity. Using a type of inducible reporter, measures of mRNA for gain or loss-of-signal activity can be used to understand the reporter gene at the transcription factor-level as they relate to the gene TFAP2A and TFAP2B and TFAP2D. Furthermore, this assay endpoint can be referred to as a primary readout, because this assay has produced multiple assay endpoints where this one serves a reporter gene function. To generalize the intended target to other relatable targets, this assay endpoint is annotated to the dna binding intended target family, where the subfamily is basic helix-turn-helix leucine zipper.
# Human liver HepG2 cells are transiently transfected with multiple reporter transcription units (MRTUs) in 6-well plates using FuGene 6 reagent (Roche; 3 ml FuGene/1 mg DNA). The MRTU constructs are regulated by a cis-regulating element (promoter). […] A major difference between the CIS and TRANS system is that in CIS activities of endogenous TFs are measured, whereas the TRANS assay evaluates changes in activities of exogenous, chimeric NR-Gal4 proteins. […] At the end of 24 hour incubation, total RNA was isolated using TriZol reagent (Invitrogen). The isolated RNA is then reverse-transcribed using oligo(dT) primer and Mo-MLV reverse transcriptase (Invitrogen) with DNAse I (Ambion) treatment for 30 min. The one-tenth of the produced cDNA was amplified by PCR using Taq DNA polymerase (Invitrogen) and two reporter sequence-specific primers. The PCR products were fluorescently labeled by primer extension with 6-arboxyfluorescein (6-FAM) 5'-labeled reporter sequence-specific primer (2 min at 95 C, 20 s at 68 C and 10 min at 72 C) and these products were digested with 5U of HpaI (New England Biolabs) for 2h at 37 C. The fragments were purified using Qiaquick PCR columns (Qiagen), analyzed on an ABI 3130xL genetic analyzer (Applied Biosystems) with peak positions identified by using a set of X-rhodamine (ROX)-labeled MapMarker1000 molecular weight standards (BioVentures). The raw capillary electrophoresis data was processed using Attagraph software (Attagene).
SMILES,outcome,AC50
CCOC(=O)C(C)Oc1ccc(Oc2cnc3cc(Cl)ccc3n2)cc1 (stereo not given),inactive,
CC(C)CCCCCCc1ccc(O)cc1,inactive,18.2 µM (active) and 17.2 µM (active)
CCCCOCCOCCOCc1cc2c(cc1CCC)OCO2,inactive,
COC(=O)c1ccc(I)cc1S(=O)(=O)NC(=O)Nc1nc(C)nc(OC)n1,inactive,
COCCO,inactive,
c1ccc2[nH]c(-c3cscn3)nc2c1,inactive,
COc1c(Cl)ccc(Cl)c1C(=O)O,inactive,
CC(=O)[C@H]1CC[C@H]2[C@@H]3CCC4=CC(=O)CC[C@]4(C)[C@H]3CC[C@]12C,inactive,
CCSC(=O)N(CC(C)C)CC(C)C,inactive,
CCOC(=O)NCCOc1ccc(Oc2ccccc2)cc1,inactive,
CCNc1nc(N)nc(Cl)n1,inactive,
CC(C)(C)[C@@H](O)[C@@H](Cc1ccc(Cl)cc1)n1cncn1,inactive,
CCCCCOC(=O)COc1cc(N2C(=O)C3=C(CCCC3)C2=O)c(F)cc1Cl,inactive,
CCC(O)=C1C(=O)CC(C(=O)O)CC1=O (stereo not given),inactive,
CCCCOC(=O)[C@@H](C)Oc1ccc(Oc2ccc(C(F)(F)F)cn2)cc1,inactive,
Oc1ccc(C(c2ccc(O)cc2)C(Cl)(Cl)Cl)cc1,inactive,
O=C(O)c1ccccc1,inactive,
CC(C)(c1ccc(O)cc1)c1ccc(O)cc1,inactive,121 µM (active) and 148 µM (active) and 101 µM (active)
Cc1nn(C)c(Oc2ccccc2)c1C=NOCc1ccc(C(=O)OC(C)(C)C)cc1,inactive,

SMILES,outcome,AC50
COC(=O)c1ccccc1S(=O)(=O)NC(=O)Nc1nc(OC(F)F)cc(OC(F)F)n1,inactive,
CC(=O)S[C@@H]1CC2=CC(=O)CC[C@]2(C)[C@H]2CC[C@@]3(C)[C@@H](CC[C@@]34CCC(=O)O4)[C@H]12,inactive,
N#CSCSc1nc2ccccc2s1,inactive,9.15 µM (active)
COC(=O)c1cccc(C)c1S(=O)(=O)NC(=O)Nc1nc(OCC(F)(F)F)nc(N(C)C)n1,inactive,
CCCOC(=O)c1ccc(C(=O)OCCC)nc1,inactive,
COC(=O)c1ccc(CNS(C)(=O)=O)cc1S(=O)(=O)NC(=O)Nc1nc(OC)cc(OC)n1,inactive,
CCCN(CCC)C(=O)SCC,inactive,
N[C@@H](Cc1cc(I)c(Oc2ccc(O)c(I)c2)c(I)c1)C(=O)O,inactive,
CCN(Cc1c(F)cccc1Cl)c1c([N+](=O)[O-])cc(C(F)(F)F)cc1[N+](=O)[O-],inactive,
COC(=O)c1ccccc1C(=O)O,inactive,
C#C[C@]1(O)CC[C@H]2[C@@H]3CCC4=CC(=O)CC[C@@H]4[C@H]3CC[C@@]21CC,inactive,
CCCCC(CC)CN1C(=O)C2C3C=CC(C3)C2C1=O (stereo not given),inactive,
O=C(c1ccc(O)cc1O)c1ccc(O)cc1O,inactive,
COc1nc(C)nc(NC(=O)NS(=O)(=O)c2ccccc2OCCCl)n1,inactive,
COC(=O)c1c(Cl)nn(C)c1S(=O)(=O)NC(=O)Nc1nc(OC)cc(OC)n1,inactive,
S=C([S-])NCCNC(=S)[S-].[Mn+2],inactive,
O=C(Nc1ccc([N+](=O)[O-])cc1Cl)c1cc(Cl)ccc1O,inactive,
CCOC(=O)[C@H](C)Oc1ccc(Oc2nc3ccc(Cl)cc3o2)cc1,inactive,
